For 40 compounds, percent growth results are on record in the supplement of paper PMC7866885, “A novel bicyclic 2,4-diaminopyrimidine inhibitor of Streptococcus suis dihydrofolate reductase” (PeerJ, 2021).

± gives the standard deviation.

The experiment concerns Streptococcus suis P1/7. As to the kind of experiment: percent growth relative to DMSO control; higher = less growth inhibition. To be noted: 10 µM; incubation time 18 h. The protocol:
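CLSI broth microdilution: 5x10^4 CFU of Streptococcus suis (strain P1/7 or HE06) incubated with 10 µM Pathogen Box compound in cation-adjusted Mueller Hinton broth, 37 °C, 5% CO2, 18 h. Growth read as OD600 and expressed as percent of the DMSO-treated control (100%); mean ± SD of three independent experiments.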
In turn, `Nc1ncnc2c1c(-c1cnc3ccccc3c1)nn2CC1CCNCC1` returned a percent growth of 102 ± 20%.
Regarding `CC1(COc2ccc(N3CCC(Oc4ccc(OC(F)(F)F)cc4)CC3)cc2)Cn2cc([N+](=O)[O-])nc2O1` (stereo not given), the percent growth is 114 ± 61%.
The compound `O=C(CN1CCOCC1)Nc1ccc2ncnc(Nc3ccc(OCc4cccc(F)c4)c(Cl)c3)c2c1` showed a percent growth of 63 ± 18%.
`O=C(Nc1ccccc1)c1ccc(-c2cc3ccncc3cc2OC2CCNCC2)s1` showed a percent growth of 72.3 ± 8.4%.
For `COc1ccc(C2(C(=O)Nc3ccc(Br)cc3)CCCC2)cc1`, the percent growth was 92.5 ± 15%.
`CC(C)(C)n1nc(-c2ccccc2)c2c(N)ncnc21` showed a percent growth of 84.5 ± 20%.
`O=C(NCc1ccoc1)N1CCN(Cc2ccc3c(c2)OCO3)CC1`: the percent growth stood at 78.3 ± 6.3%.
The compound `O=C(COc1cccc(F)c1)Nc1nc(-c2ccccn2)cs1` yielded a percent growth of 3.07 ± 5.3%.
`Cc1cc(Cl)c(S(=O)(=O)N2CCCC2)cc1OCC(=O)NC1CCCCC1` showed a percent growth of 63.6 ± 18%.
For the compound `COc1ccc(Nc2ccccc2NC(=O)c2ccc(O)nc2)cc1`, the percent growth was found to be 99.1 ± 41%.
The same measure for `CN1CCN(S(=O)(=O)c2ccc(-c3ccc4c(Nc5ncc(Cl)cn5)ccnc4c3)cc2)CC1`: 103 ± 47%; for `COc1ccc(OC)c(NCc2ccc3nc(N)nc(N)c3c2Cl)c1`: 2.34 ± 1.3%.
Consider `CC(C)(C)c1cnc(NC(=O)c2ccccc2O)s1`, for which the percent growth is 1.61 ± 1.4%.
Compound `CCC(Sc1nc2ccccc2o1)C(=O)Nc1nnc(C)s1` (stereo not given) registered a percent growth of 0.154 ± 0.27%.
In the case of `CCc1ccc(S(=O)(=O)Nc2cc(CN3CCN(CCC(C)C)CC3)ccc2C)cc1`, the percent growth was determined as 73.2 ± 8.1%.
The same measure for `COC(=O)c1ccc(F)cc1NS(=O)(=O)c1cccc(-c2cnn(Cc3ccccc3)c2)c1`: 127 ± 52%; for `CCn1cnc2c(Nc3cc(F)cc(F)c3)nc(C#N)nc21`: 75.3 ± 24%.
The same measure for `O=C(Nc1ccc(F)c(-c2nc3cc(-c4ccccc4)cnc3[nH]2)c1)N1CCCC1`: 83.7 ± 5.5%; for `Nc1nc(N)c2c3c(sc2n1)CN(Cc1ccccc1)CC3`: 87.8 ± 9.9%.
With `COc1cccc(-n2nnnc2S(C)(=O)=O)c1`, the percent growth was 67.1 ± 23%.
Turning to `Cc1nn2c(=O)c3c([nH]c2c1-c1ccc(Cl)cc1)CCCC3`, the percent growth was 12.7 ± 22%.
As for `NS(=O)(=O)c1cncc(-c2ccc3nccc(-c4cn[nH]c4)c3n2)c1`, the percent growth stood at 77.6 ± 23%.
Take `COc1ccc(C2=NN(C3CCCCCC3)C(=O)[C@@H]3CC=CC[C@H]23)cc1OCCCCOc1ccc(-c2nn[nH]n2)cc1`: the percent growth worked out at 0.12 ± 0.21%.
Turning to `COc1ccccc1OCCCCn1c(C2CC2)nc2ccccc21`, the percent growth came to 102 ± 21%.
With `O=C(Nc1ccnc(-c2cccnc2)n1)c1cc(C(F)(F)F)cc(C(F)(F)F)c1`, the percent growth was 123 ± 50%.
In the case of `CCc1ccccc1-n1c(C)cn2c3c(=O)n(C(C(=O)OC)C(C)C)c(=O)n(C)c3nc12` (stereo not given), the percent growth was found to be 101 ± 14%.
The same measure for `CS(=O)(=O)c1ccccc1C(=O)N(Cc1ccccc1)c1ccccc1`: 107 ± 33%; for `CC(C)n1nc(-c2cc3c(Cl)cccc3[nH]2)c2c(N)ncnc21`: 74.2 ± 5.9%; for `O=C(Nc1ccccc1-c1nc2c(C(=O)O)cccc2o1)c1ccccc1`: 68.3 ± 5.7%.
On to `CC(C)(C)c1cc(C(=O)N2CCN(c3nccnc3C#N)CC2)n(Cc2ccccc2)n1`, for which the percent growth was 91.6 ± 34%.
Compound `c1coc(CNc2nc(N3CCCCC3)nc3ccccc23)c1` displayed a percent growth of 89 ± 32%.
For the compound `CCN(CC)S(=O)(=O)c1ccc(C(=O)Nc2cc(C)nn2-c2nc(C)c(C)c(=O)[nH]2)cc1`, the percent growth amounted to 3.31 ± 3.3%.
As for `Nc1ncc(-c2ccc(C(F)(F)F)nc2)cc1-c1ccc(C(F)(F)F)nc1`, the percent growth turned out to be 101 ± 35%.
For `Cc1ccc2cc(C3NC(=O)c4ccccc4N3)c(Cl)nc2c1` (stereo not given), the percent growth was determined as 116 ± 46%.
With `CCc1cc(=O)n(C)c(SC(C)C(=O)Nc2ccc(F)cc2)n1` (stereo not given), the percent growth came to 74.8 ± 63%.
Regarding `Nc1ncnc2c1ncn2[C@@H]1O[C@H](COS(=O)(=O)NC(=O)c2ccccc2O)[C@@H](O)[C@H]1O`, the percent growth came out at 78.6 ± 9.8%.
For the compound `CN(C(=O)c1cc2c(-c3cncnc3)cccc2[nH]1)c1ccccc1`, the percent growth was 72.2 ± 27%.
Take `CCOC(=O)c1cc(-c2csc(Nc3c(C)cc(C)cc3C)n2)on1`: the percent growth was 108 ± 60%.
The compound `O=C(OCc1ccccc1)N1CCC(c2cc(-c3ccncc3)c(-c3ccc(F)cc3)[nH]2)CC1` gave a percent growth of 92 ± 13%.
For `O=C1COCc2ccc(Br)cc2N1Cc1ccc(C(F)(F)F)cc1`, the percent growth was found to be 75.4 ± 7.3%.
